These results are taken from PubChem BioAssay.

Assay [1] is described as follows: HepG2 liver cancer cell viability effects, profiling panel, resazurin fluorescence, 24 h, PK04 Diversity Set (AID 1172). Further: test concentration not given here. The settings on record: higher = more signal. Background: Resazurin is reduced to fluorescent resorufin, in cell work by metabolically active cells.
A short description of assay [2]: basal S. cerevisiae growth modulation, no modifier, primary screen, OD600, strain BY4716, 24 h, basal condition (AID 1173). As to conditions: OD600, 24 h, higher = more signal, called active from +8 up or from −8 down.
Assay [3] can be described thus: MM1S myeloma cell viability, profiling panel, resazurin fluorescence, basal, 24 h, PK04 Diversity Set (AID 1174).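 Further: MM1S multiple myeloma cell line; test concentration not given here.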 As to conditions: higher = more signal, called active from +8 up or from −8 down.
The target of assay [4] is Dihydroorotate dehydrogenase (quinone), mitochondrial (Plasmodium falciparum (isolate 3D7)) (UniProt Q08210). In words: PfDHODH enzyme inhibitors, primary screen, biochemical, C-terminal His tag, absorbance 600 nm (AID 1175).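 Further: recombinant parasite enzyme with a five histidine tag at its C terminus; test concentration not given here.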 As to conditions: DCIP absorbance 600 nm, higher = more signal, called active from +8 up or from −8 down.
Chain of Dihydroorotate dehydrogenase (quinone), mitochondrial (Plasmodium falciparum (isolate 3D7)) (Q08210 whole entry, looked up): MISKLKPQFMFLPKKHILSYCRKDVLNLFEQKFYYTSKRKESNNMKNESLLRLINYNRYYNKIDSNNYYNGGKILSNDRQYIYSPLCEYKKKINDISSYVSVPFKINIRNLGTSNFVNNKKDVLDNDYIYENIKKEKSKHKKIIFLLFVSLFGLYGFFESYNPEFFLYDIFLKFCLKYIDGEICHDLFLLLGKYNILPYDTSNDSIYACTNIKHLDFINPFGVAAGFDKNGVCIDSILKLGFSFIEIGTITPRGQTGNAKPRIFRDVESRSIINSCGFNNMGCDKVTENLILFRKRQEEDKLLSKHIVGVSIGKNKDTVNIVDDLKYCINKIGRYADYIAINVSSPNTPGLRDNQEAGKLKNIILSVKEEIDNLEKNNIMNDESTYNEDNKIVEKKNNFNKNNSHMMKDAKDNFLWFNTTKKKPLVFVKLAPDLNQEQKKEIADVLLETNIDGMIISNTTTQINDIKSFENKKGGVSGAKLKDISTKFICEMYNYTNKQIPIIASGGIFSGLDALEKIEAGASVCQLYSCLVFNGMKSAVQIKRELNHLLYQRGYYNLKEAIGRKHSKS
A short description of assay [5]: P. aeruginosa biofilm formation inhibitors, primary screen, strain PAO1, LB-PBS medium, absorbance 600 nm (AID 1176). Further: test concentration not given here. As to conditions: P. aeruginosa PAO1 growth/biofilm, A600, 12 h; higher = more signal.
Assay [6] can be described thus: S. cerevisiae RM11-1a growth modifiers, primary screen, strain RM11-1a, OD600, basal, 24 h (AID 1177).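 Further: cultures grown under basal conditions with no added stressor; test concentration not given here.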 As to conditions: OD600, 24 h, higher = more signal, called active from +8 up or from −8 down.
The nature of assay [7]: E. coli acrAB mutant growth effects, primary screen, E. coli filamentation inducers, strain DRC39, OD650, 24 h (AID 1178).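 Further: growth measured as culture turbidity by optical density at 650 nm; test concentration not given here.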 As to conditions: higher = more signal, called active from +8 up or from −8 down.
Assay [8] in a line: E. coli acrAB mutant growth effects, primary screen, E. coli filamentation inducers, strain DRC39, OD650, 48 h (AID 1179).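 Further: screen aims at cell division blockers that make cells filament.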 The settings on record: E. coli DRC39 delta-acrAB growth, higher = more signal, called active from +8 up or from −8 down.
Assay [9] can be described thus: RPMI8226 myeloma cell viability, profiling panel, resazurin fluorescence, basal, 24 h, PK04 Diversity Set (AID 1180).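 Further: RPMI8826 multiple myeloma cell line at 5000 cells per well; test concentration not given here.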 The settings on record: higher = more signal.
Assay [10] addresses E3 ubiquitin-protein ligase XIAP (Homo sapiens) (UniProt P98170). In words: XIAP binders, primary screen, biophysical, small-molecule microarray, fluorescence 635 nm (AID 1181).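 Further: score merges 667 nm emission and signal to noise over triplicate slides.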 As to conditions: small-molecule microarray binding, higher = more signal.

Activity calls are given as the source filed them. Unless noted, how the calls were made is not given here.

Chain of E3 ubiquitin-protein ligase XIAP (Homo sapiens) (P98170 whole entry, looked up): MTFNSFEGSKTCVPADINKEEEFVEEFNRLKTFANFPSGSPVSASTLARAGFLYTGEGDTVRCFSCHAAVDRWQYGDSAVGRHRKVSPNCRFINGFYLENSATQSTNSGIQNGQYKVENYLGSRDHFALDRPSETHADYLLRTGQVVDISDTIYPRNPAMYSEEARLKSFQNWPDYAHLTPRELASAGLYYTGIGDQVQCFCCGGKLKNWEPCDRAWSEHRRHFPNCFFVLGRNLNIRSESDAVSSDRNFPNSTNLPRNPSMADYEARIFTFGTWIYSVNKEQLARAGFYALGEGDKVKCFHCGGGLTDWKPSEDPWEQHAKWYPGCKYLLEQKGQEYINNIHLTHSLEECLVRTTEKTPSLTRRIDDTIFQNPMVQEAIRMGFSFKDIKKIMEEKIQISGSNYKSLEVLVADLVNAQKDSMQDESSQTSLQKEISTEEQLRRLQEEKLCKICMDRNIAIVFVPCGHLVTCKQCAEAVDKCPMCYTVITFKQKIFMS

As to `CO[C@H]1COC(=O)CC=C[C@H](C)[C@@H](NS(=O)(=O)c2ccc(C)cc2)COC(=O)CC=C[C@@H]1C`, the z-score was 0.55 in assay [1]; -1.66 (inactive) in assay [2]; -0.31 (inactive) in assay [3]; -0.573 (inactive) in assay [5]; -4.14 (inactive) in assay [6]; -0.721 (inactive) in assay [7]. Besides, the values for the z-score in assay [8] and in [9] were -1.03 (inactive) and -0.203, respectively. In addition, the composite z-score in assay [4] was -2.98 (inactive); in assay [10] it was -0.255.

`CO[C@@H]1COC(=O)[C@H](C)NC(=O)[C@@H](C)COC(=O)CCC[C@H]1C`: the z-score in assay [1] is 0.868; in assay [2], 0.0728 (inactive); in assay [3], -0.516 (inactive); in [5], -0.892 (inactive); in assay [6] it was 0.0233 (inactive); in [7] it was 0.277 (inactive). For the same compound, the z-score in [8] was -0.297 (inactive); in assay [9], -0.0734. The composite z-score in assay [4] was -0.926 (inactive); in [10] it was -0.153.

As for `C[C@@H]1C=CCC(=O)OC[C@H](C)C(=O)OC[C@H]2O[C@H]1C=C[C@H]2O`, the z-score in assay [1] is 0.0061; in [2], -0.368 (inactive); in [3], 0.313 (inactive); in assay [5] it was -0.814 (inactive); in assay [6] it was 1.14 (inactive); in assay [7] it was 0.0992 (inactive). Besides, the z-score in assay [8] was -0.249 (inactive); in [9], 0.52. Moreover, the composite z-score was 0.603 (inactive) in assay [4] and -0.379 in assay [10].

Consider `CCCNC(=O)[C@@H]1c2ccccc2C(=O)N(c2ccc(C)cn2)[C@H]1c1ccc(CO)cc1`, for which the z-score in assay [1] was 0.306; in assay [2], 0.325 (inactive); in assay [3], -0.472 (inactive); in [5] it was 0.388 (inactive); in assay [6], -0.826 (inactive); in [7] it was 0.232 (inactive). In addition, the figures for the z-score in assay [8] and in assay [9] were 0.0239 (inactive) and -0.682, respectively. Besides, the composite z-score was -0.165 (inactive) in [4] and -0.165 in [10].

For `CCOC(=O)[C@H](Cc1ccccc1)NC(=O)CCC1CC(OC(=O)NCCc2ccc(F)cc2)CC2(CCCC(COC(=O)NCC(c3ccccc3)c3ccccc3)O2)O1` (stereo not given in full), the z-score in assay [1] is 0.506; in assay [2], 0.167 (inactive); in assay [3], -0.874 (inactive); in assay [5], 0.0494 (inactive); in assay [6], 0.509 (inactive); in assay [7], 0.565 (inactive). Also, the values for the z-score in [8] and in [9] were -0.563 (inactive) and 0.489, respectively. Further, the composite z-score in assay [4] was -0.219 (inactive); in assay [10], -0.161.

Regarding `COC(=O)[C@H](C)NC(=O)CCC1CC(OC(=O)NCc2cccc3ccccc23)CC2(CCCC(COC(=O)NCC3CCCCC3)O2)O1` (stereo not given in full), the z-score was 1.14 in assay [1]; -0.201 (inactive) in [2]; 0.486 (inactive) in assay [3]; -0.127 (inactive) in assay [5]; 0.617 (inactive) in assay [6]; 0.0476 (inactive) in assay [7]. Further, the z-score in assay [8] is -0.399 (inactive); in assay [9], 1.23. Besides, the composite z-score in assay [4] is -0.533 (inactive); in [10], -0.02.

For the compound `COC(=O)CC=C[C@@H](C)[C@@H](C=NO[C@H](C)c1cn([C@@H]2COC[C@H]2O)nn1)OC`, the z-score in assay [1] is -0.879; in assay [2], -0.435 (inactive); in [3], -0.179 (inactive); in assay [5] it was 0.666 (inactive); in [6], 0.0782 (inactive); in assay [7], 0.773 (inactive). Further, the z-score in assay [8] was 0.878 (inactive); in [9], -0.359. Moreover, the composite z-score was -0.295 (inactive) in [4] and -0.0206 in assay [10].

As to `CCOC(=O)NN=C1C[C@@H](O)[C@@H](O)[C@@H]2[C@@H]3C(=O)N(C4CCCCC4)C(=O)[C@@H]3CC[C@H]12`, the z-score in assay [1] is -0.912; in [2], 0.486 (inactive); in assay [3] it was -0.74 (inactive); in [5], -0.0941 (inactive); in assay [6] it was 0.0422 (inactive); in assay [7], -0.43 (inactive). Moreover, the z-score in assay [8] was -0.358 (inactive); in assay [9], -0.927. Further, the composite z-score was 0.406 (inactive) in [4] and -0.0246 in [10].

`O=C(NN=C1C[C@@H](O)[C@@H](O)[C@@H]2[C@@H]3C(=O)N(c4ccc(F)cc4F)C(=O)[C@@H]3CC[C@@H]12)OCc1ccccc1`: the z-score in [1] is 0.801; in assay [2], 0.207 (inactive); in assay [3] it was 0.442 (inactive); in [5] it was -1.09 (inactive); in [6], 1.01 (inactive); in [7], 0.502 (inactive). Also, the z-score in [8] is 0.873 (inactive); in [9] it was 0.508. In addition, the composite z-score in [4] is -0.192 (inactive); in assay [10] it was -0.27.

For `CC(=O)O[C@H]1C2=C(C(=O)[C@@H]3O[C@@H]31)[C@H]1C(C)O[C@@H]2[C@@]23C(=O)[C@@H]4O[C@@H]4[C@@H](O)C2=CO[C@H](C)[C@@H]13` (stereo not given in full), the z-score is 0.0072 in [1]; 0.174 (inactive) in assay [2]; -1.01 (inactive) in assay [3]; -0.0812 (inactive) in assay [5]; -0.2 (inactive) in assay [6]; 0.223 (inactive) in assay [7]. In addition, the figures for the z-score in [8] and in [9] were 0.186 (inactive) and -1.12, respectively. The composite z-score in [4] is -0.0495 (inactive); in assay [10] it was -0.0454.

For the compound `CCCCCCc1nc(CCCc2cc3c(c(CCCCCC)n2)[Si](C(C)C)(C(C)C)O[C@H]3c2ccccc2)cc2c1[Si](C(C)C)(C(C)C)O[C@H]2c1ccccc1`, the z-score in assay [1] is 0.0054; in assay [2], 1.33 (inactive); in assay [3], -0.582 (inactive); in assay [5], 0.0793 (inactive); in assay [6], -0.879 (inactive); in assay [7] it was -0.631 (inactive). Moreover, the z-score in assay [8] is -0.981 (inactive); in [9], -0.465. Besides, the composite z-score in [4] was -0.347 (inactive); in assay [10], -0.117.

Turning to `CCOC(=O)C[C@H]1[C@H](OC(=O)c2ccc(C(=O)c3ccccc3)cc2)[C@@H](NC(=O)c2ccc(-c3ccccc3)cc2)c2cc(OCCCO)ccc2N1C(=O)c1ccc2ccccc2n1`, the z-score was 0.206 in [1]; -1.1 (inactive) in [2]; 0.38 (inactive) in [3]; -0.0998 (inactive) in [5]; -0.0276 (inactive) in [6]; 0.254 (inactive) in assay [7]. The z-score was 1.23 (inactive) in [8] and 0.909 in [9]. Also, the values for the composite z-score in assay [4] and in [10] were -1.69 (inactive) and 0.119, respectively.

`CCOC(=O)C[C@H]1[C@H](OC(=O)c2cc3ccccc3oc2=O)[C@@H](NC(=O)c2ccc3ccccc3n2)c2cc(OCCCO)ccc2N1C(=O)c1ccccc1`: the z-score in [1] is -0.983; in assay [2], -2.08 (inactive); in assay [3], -0.668 (inactive); in assay [5], -0.754 (inactive); in assay [6], -0.0333 (inactive); in [7], -0.341 (inactive). Also, the z-score in assay [8] is -0.753 (inactive); in [9], -0.599. Besides, the composite z-score is -1.97 (inactive) in assay [4] and 0.217 in assay [10].
